Test results taken from the supplement of paper PMC10849652.
Targets with a hit are over-represented here; the source holds about 8,800 in all. About 0.5% of all pairs of compound and target were hits. Values without a mark were called inactive.

Experiments:
Test in all cases: log2 fold change, soluble protein after heating vs DMSO (PISA); higher = thermal stabilisation; K562 lysate, 10 uM; active = over 0.2 and 3.5 SD of the protein, either way, in both replicates (recomputed)
lapatinib = compound: CS(=O)(=O)CCNCc1ccc(-c2ccc3ncnc(Nc4ccc(OCc5cccc(F)c5)c(Cl)c4)c3c2)o1 [lapatinib]
Method in brief: (§1)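 K562 pellets were dounce-homogenised in PBS pH 7.4 containing 1 mM MgCl2, and the crude extract, at 1 mg/mL protein, was exposed to 10 μM compound for 30 min. Aliquots were heated for 3 min across 48°C-58°C, pooled, brought to 0.5% NP-40 at 4°C and spun at 21,000xg for 90 min, with the supernatant taken as soluble protein. TMTpro 16plex LC-MS/MS with equalised channel sums quantified that protein. Values are log-two fold changes in thermal stability relative to solvent controls, taken from duplicates.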

pictilisib = compound: CS(=O)(=O)N1CCN(Cc2cc3nc(-c4cccc5[nH]ncc45)nc(N4CCOCC4)c3s2)CC1 [pictilisib]
Method in brief: as §1

crizotinib = compound: C[C@@H](Oc1cc(-c2cnn(C3CCNCC3)c2)cnc1N)c1c(Cl)ccc(F)c1Cl [crizotinib]
Method in brief: as §1

[1] = compound: C[C@H](C1=CC=C(C=C1)C(=O)NC2=C3C=CNC3=NC=C2)N
Method in brief: as §1

duvelisib = compound: C[C@H](Nc1ncnc2nc[nH]c12)c1cc2cccc(Cl)c2c(=O)n1-c1ccccc1 [duvelisib]
Method in brief: as §1

gandotinib = compound: Cc1cc(Nc2cc(CN3CCOCC3)c3nc(C)c(Cc4ccc(Cl)cc4F)n3n2)n[nH]1 [gandotinib]
Method in brief: as §1

tozasertib = compound: Cc1cc(Nc2cc(N3CCN(C)CC3)nc(Sc3ccc(NC(=O)C4CC4)cc3)n2)n[nH]1 [tozasertib]
Method in brief: as §1

doramapimod = compound: Cc1ccc(-n2nc(C(C)(C)C)cc2NC(=O)Nc2ccc(OCCN3CCOCC3)c3ccccc23)cc1 [doramapimod]
Method in brief: as §1

bafetinib = compound: Cc1ccc(NC(=O)c2ccc(CN3CC[C@H](N(C)C)C3)c(C(F)(F)F)c2)cc1Nc1nccc(-c2cncnc2)n1 [bafetinib]
Method in brief: as §1

[2] = compound: Cc1cccc(CC(=O)N2CCc3c2ccc(-c2cn(C)c4ncnc(N)c24)c3F)n1
Method in brief: as §1

nilotinib = compound: Cc1cn(-c2cc(NC(=O)c3ccc(C)c(Nc4nccc(-c5cccnc5)n4)c3)cc(C(F)(F)F)c2)cn1 [nilotinib]
Method in brief: as §1

[3] = compound: Cc1nc(Nc2n[nH]c3c2CN(C(=O)N[C@H](CN(C)C)c2ccccc2)C3(C)C)c2sccc2n1
Method in brief: as §1

dasatinib = compound: Cc1nc(Nc2ncc(C(=O)Nc3c(C)cccc3Cl)s2)cc(N2CCN(CCO)CC2)n1 [dasatinib]
Method in brief: as §1

[4] = compound: Cc1ncc(-c2ccnc(Nc3ccc(S(C)(=O)=O)cc3)n2)n1C(C)C
Method in brief: as §1

[5] = compound: Cn1cc(-c2ccc3c(c2)CCN3C(=O)Cc2cccc(C(F)(F)F)c2)c2c(N)ncnc21
Method in brief: as §1

quisinostat = compound: Cn1cc(CNCC2CCN(c3ncc(C(=O)NO)cn3)CC2)c2ccccc21 [quisinostat]
Method in brief: as §1

tipifarnib = compound: Cn1cncc1[C@@](N)(c1ccc(Cl)cc1)c1ccc2c(c1)c(-c1cccc(Cl)c1)cc(=O)n2C [tipifarnib]
Method in brief: as §1

[6] = compound: NC(=O)Nc1cc(-c2cccc(F)c2)sc1C(=O)N[C@H]1CCCNC1
Method in brief: as §1

[7] = compound: NC(=O)c1cnc(N[C@@H]2CCCC[C@@H]2N)nc1Nc1cccc(-n2nccn2)c1
Method in brief: as §1

[8] = compound: NC1(c2ccc(-c3nc4ccn5c(=O)[nH]nc5c4cc3-c3ccccc3)cc2)CCC1
Method in brief: as §1

UniProt P61586, sequence (P61586 whole entry, looked up): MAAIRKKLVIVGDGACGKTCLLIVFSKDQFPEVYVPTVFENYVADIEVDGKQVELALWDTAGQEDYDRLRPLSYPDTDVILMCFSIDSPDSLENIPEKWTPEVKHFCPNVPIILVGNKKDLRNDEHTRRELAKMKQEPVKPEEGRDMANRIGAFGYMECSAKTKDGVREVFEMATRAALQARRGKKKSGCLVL
UniProt Q9H0U4, sequence (Q9H0U4 whole entry, looked up): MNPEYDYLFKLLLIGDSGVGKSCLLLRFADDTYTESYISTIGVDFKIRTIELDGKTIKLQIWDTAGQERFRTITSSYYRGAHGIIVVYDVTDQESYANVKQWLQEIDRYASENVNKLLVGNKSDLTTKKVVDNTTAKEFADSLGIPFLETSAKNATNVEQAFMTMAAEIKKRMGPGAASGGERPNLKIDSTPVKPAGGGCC
UniProt Q9BVS4, sequence (Q9BVS4 whole entry, looked up): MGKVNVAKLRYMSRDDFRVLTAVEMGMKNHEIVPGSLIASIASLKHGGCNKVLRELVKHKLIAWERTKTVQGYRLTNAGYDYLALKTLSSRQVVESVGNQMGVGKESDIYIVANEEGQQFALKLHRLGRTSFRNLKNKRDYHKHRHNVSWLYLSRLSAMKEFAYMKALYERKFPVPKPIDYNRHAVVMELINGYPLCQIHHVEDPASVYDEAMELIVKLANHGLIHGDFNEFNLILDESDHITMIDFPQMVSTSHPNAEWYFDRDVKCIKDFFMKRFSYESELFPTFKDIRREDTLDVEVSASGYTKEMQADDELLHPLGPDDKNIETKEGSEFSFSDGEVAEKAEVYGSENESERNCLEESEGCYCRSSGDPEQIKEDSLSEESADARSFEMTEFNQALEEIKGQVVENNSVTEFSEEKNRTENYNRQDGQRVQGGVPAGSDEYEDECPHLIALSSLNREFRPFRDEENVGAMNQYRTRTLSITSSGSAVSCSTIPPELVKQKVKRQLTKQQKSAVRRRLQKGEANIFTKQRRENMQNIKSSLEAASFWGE
UniProt Q9Y3T6, sequence (Q9Y3T6 whole entry, looked up, one chain of several): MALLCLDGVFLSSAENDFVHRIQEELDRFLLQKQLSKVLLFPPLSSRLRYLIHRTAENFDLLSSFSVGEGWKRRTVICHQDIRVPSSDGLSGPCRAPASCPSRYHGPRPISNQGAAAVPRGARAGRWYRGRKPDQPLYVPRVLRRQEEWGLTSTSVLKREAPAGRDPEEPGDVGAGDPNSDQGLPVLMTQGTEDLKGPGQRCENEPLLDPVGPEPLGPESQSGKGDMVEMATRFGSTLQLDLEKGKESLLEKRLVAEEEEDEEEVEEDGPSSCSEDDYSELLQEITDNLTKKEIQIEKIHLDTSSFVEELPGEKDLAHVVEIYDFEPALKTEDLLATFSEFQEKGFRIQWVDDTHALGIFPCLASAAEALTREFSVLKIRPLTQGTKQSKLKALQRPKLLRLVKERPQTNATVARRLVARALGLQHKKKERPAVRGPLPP
UniProt O15027, sequence (O15027 whole entry, looked up): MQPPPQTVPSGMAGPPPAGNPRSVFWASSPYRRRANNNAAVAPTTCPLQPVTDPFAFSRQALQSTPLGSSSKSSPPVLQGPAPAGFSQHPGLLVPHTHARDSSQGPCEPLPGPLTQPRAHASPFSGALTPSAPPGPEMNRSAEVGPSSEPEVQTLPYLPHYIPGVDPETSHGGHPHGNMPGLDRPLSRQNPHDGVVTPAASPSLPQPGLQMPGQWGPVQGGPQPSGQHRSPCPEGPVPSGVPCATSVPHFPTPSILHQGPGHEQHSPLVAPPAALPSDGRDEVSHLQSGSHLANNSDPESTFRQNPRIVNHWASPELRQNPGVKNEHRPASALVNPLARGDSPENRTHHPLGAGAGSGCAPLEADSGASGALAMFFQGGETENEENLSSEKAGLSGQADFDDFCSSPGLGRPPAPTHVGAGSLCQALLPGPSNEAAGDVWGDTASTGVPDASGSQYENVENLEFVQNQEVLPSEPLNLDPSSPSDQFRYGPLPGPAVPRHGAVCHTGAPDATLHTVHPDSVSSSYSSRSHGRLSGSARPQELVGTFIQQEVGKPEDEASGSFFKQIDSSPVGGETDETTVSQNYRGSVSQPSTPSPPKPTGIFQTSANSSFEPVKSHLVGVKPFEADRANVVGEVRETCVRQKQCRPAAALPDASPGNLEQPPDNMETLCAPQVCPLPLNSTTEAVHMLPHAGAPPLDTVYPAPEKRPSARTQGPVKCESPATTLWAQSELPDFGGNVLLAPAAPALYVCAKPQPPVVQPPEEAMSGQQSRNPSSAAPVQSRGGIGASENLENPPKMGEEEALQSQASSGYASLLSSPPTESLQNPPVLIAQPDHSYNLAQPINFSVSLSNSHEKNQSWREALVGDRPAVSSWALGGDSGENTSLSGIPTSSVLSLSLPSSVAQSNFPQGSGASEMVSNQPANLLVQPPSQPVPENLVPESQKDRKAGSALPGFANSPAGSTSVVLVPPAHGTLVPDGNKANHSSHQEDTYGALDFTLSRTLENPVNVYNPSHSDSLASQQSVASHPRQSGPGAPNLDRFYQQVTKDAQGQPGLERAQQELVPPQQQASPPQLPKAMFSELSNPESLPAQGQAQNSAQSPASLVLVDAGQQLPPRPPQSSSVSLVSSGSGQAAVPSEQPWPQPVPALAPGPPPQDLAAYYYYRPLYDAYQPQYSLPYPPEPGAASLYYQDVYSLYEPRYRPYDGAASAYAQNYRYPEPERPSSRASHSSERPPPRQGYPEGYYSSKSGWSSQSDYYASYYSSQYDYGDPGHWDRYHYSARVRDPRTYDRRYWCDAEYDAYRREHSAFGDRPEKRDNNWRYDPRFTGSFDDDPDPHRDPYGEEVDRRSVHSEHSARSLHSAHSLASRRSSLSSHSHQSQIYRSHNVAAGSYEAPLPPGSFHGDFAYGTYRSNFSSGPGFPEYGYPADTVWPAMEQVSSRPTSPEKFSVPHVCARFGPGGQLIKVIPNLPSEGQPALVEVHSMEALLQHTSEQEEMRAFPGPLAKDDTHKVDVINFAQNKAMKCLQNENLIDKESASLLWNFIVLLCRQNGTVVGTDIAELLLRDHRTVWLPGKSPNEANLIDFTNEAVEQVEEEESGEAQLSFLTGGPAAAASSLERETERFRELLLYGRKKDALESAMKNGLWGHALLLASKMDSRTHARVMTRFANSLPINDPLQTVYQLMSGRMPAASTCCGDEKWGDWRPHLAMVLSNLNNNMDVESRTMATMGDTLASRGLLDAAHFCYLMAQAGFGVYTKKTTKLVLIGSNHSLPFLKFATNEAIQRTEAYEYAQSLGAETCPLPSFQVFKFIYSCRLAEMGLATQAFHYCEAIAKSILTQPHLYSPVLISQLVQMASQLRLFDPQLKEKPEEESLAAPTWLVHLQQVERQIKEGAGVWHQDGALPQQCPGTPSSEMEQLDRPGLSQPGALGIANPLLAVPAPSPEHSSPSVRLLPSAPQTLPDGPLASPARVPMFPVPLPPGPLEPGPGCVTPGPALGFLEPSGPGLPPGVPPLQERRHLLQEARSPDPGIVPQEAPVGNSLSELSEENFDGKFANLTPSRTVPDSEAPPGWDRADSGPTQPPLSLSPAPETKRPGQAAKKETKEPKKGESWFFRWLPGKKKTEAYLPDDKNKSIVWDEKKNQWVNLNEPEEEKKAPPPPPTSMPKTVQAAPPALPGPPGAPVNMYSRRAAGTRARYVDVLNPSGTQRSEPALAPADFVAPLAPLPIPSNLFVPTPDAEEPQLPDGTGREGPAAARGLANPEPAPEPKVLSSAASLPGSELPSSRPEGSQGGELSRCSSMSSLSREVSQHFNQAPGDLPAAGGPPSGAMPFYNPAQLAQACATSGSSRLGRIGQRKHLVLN
UniProt P35241, sequence (P35241 whole entry, looked up): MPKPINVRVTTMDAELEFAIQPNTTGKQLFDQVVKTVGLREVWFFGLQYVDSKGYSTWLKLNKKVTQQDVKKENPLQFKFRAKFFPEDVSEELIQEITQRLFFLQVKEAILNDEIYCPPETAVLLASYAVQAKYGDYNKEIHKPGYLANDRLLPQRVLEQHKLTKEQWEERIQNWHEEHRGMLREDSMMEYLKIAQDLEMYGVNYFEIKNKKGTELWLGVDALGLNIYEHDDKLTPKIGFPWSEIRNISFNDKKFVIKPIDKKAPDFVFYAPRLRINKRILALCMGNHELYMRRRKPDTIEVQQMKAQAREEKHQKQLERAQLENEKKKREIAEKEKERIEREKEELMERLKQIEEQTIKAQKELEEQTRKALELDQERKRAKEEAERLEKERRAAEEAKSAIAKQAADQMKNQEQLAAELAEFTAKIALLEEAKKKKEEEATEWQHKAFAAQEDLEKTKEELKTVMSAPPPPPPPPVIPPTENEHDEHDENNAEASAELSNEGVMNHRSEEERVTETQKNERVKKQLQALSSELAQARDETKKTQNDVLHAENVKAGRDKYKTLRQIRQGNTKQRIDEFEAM
UniProt Q9P0P0, sequence (Q9P0P0 whole entry, looked up): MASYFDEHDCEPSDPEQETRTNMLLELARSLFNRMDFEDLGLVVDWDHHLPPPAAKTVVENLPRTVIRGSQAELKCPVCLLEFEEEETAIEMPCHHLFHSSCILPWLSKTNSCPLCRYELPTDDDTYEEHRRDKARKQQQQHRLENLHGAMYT
UniProt Q02094, sequence (Q02094 whole entry, looked up): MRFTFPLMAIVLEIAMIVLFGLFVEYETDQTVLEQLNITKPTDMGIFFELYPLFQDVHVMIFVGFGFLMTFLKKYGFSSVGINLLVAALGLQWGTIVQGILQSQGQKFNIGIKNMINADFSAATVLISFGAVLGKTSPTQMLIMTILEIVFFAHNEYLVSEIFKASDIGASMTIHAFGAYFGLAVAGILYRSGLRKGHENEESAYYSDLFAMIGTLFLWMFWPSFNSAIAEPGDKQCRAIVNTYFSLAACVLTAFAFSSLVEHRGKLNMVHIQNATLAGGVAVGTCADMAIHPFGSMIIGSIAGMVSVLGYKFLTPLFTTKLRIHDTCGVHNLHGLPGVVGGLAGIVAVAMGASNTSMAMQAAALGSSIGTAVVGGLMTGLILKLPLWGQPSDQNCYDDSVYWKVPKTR

Row | Target | log2 fold change (lapatinib) | log2 fold change (pictilisib) | log2 fold change (crizotinib) | log2 fold change [1] | log2 fold change (duvelisib) | log2 fold change (gandotinib) | log2 fold change (tozasertib) | log2 fold change (doramapimod) | log2 fold change (bafetinib) | log2 fold change [2] | log2 fold change (nilotinib) | log2 fold change [3] | log2 fold change (dasatinib) | log2 fold change [4] | log2 fold change [5] | log2 fold change (quisinostat) | log2 fold change (tipifarnib) | log2 fold change [6] | log2 fold change [7] | log2 fold change [8]
1 | SEC16A isoform 5 (UniProt O15027) | -0.019 | -0.044 | 0.018 | -0.039 | -0.013 | -0.014 | -0.001 | -0.002 | 0.031 | 0.029 | -0.119 | 0.008 | -0.007 | 0.006 | -0.002 | -0.054 | -0.036 | 0.032 | 0.004 | -0.011
2 | RAB1B (UniProt Q9H0U4) | 0.021 | 0.053 | 0.031 | -0.35 (active) | 0.033 | 0.156 | 0.011 | -0.052 | -0.038 | 0.242 (active) | 0.016 | 0.003 | -0.058 | -0.029 | -0.001 | 0.016 | -0.04 | -0.052 | -0.041 | 0.002
3 | R3HCC1 (UniProt Q9Y3T6) | -0.018 | -0.049 | 0 | -0.034 | 0 | 0.089 | 0.006 | 0.044 | 0.002 | 0.08 | -0.023 | 0.012 | 0.043 | 0.011 | -0.049 | -0.014 | -0.058 | -0.036 | 0.003 | 0.038
4 | RCOR1 (UniProt Q9UKL0) | -0.056 | -0.069 | 0.048 | -0.083 | -0.004 | -0.009 | 0.019 | -0.061 | -0.056 | 0.041 | -0.024 | -0.006 | -0.054 | 0.009 | 0.003 | 0.015 | -0.022 | 0.043 | -0.015 | 0.099
5 | RHAG (UniProt Q02094) | -0.046 | -0.002 | -0.038 | -0.381 (active) | 0.113 | 0.07 | 0.05 | 0.032 | 0.004 | 0.184 | 0.041 | -0.013 | -0.029 | -0.016 | -0.06 | -0.142 | 0.011 | 0.011 | -0.024 | -0.002
6 | REEP5 (UniProt Q00765) | -0.001 | -0.026 | 0.024 | -0.11 | 0.01 | 0.061 | -0.052 | -0.03 | -0.027 | 0.055 | 0.107 | -0.011 | 0.056 | 0.003 | -0.012 | 0.005 | 0.026 | -0.024 | 0 | -0.023
7 | RIOK2 (UniProt Q9BVS4) | -0.032 | 0.269 | 0.047 | -0.028 | 0.016 | 0.829 (active) | -0.011 | -0.028 | 0.093 | -0.012 | 0.002 | 0.034 | 0.01 | 0.537 (active) | -0.023 | -0.054 | -0.013 | 0.05 | 0.198 | -0.03
8 | RECQL5 (UniProt O94762) | 0.277 | 0.06 | 0.049 | 0.084 | 0.029 | -0.15 | 0.031 | -0.008 | -0.062 | -0.09 | -0.026 | 0.057 | 0.023 | 0.011 | -0.04 | -0.013 | -0.064 | 0.034 | 0.343 | 0.049
9 | RPL8 (UniProt P62917) | -0.005 | 0.01 | 0.059 | 0.147 | 0.008 | -0.072 | 0.033 | -0.038 | 0.071 | -0.051 | -0.005 | -0.004 | 0.035 | -0.028 | -0.013 | 0.222 (active) | 0.027 | -0.019 | -0.008 | -0.006
10 | RNF181 (UniProt Q9P0P0) | 0.079 | -0.069 | 0.049 | 0.057 | 0.028 | -0.042 | 0.054 | 0.057 | -0.03 | 0.01 | 0.023 | 0.027 | 0.013 | 0.007 | -0.004 | -0.027 | -0.03 | 0.006 | -0.01 | -0.023
11 | RHOA (UniProt P61586) | 0.009 | 0.314 | 0.035 | 0.345 (active) | -0.023 | -0.058 | -0.092 | -0.036 | 0.08 | -0.138 | -0.08 | 0.104 | 0.017 | -0.008 | -0.013 | 0.167 | -0.021 | -0.004 | 0.008 | -0.062
12 | RDX (UniProt P35241) | -0.018 | 0.02 | 0.063 | 0.546 (active) | 0.005 | -0.093 | -0.005 | -0.045 | 0.077 | -0.136 | -0.003 | -0.006 | 0.037 | 0.048 | -0.008 | 0.047 | 0.013 | -0.007 | 0.002 | 0.006
13 | QRSL1 (UniProt Q9H0R6) | 0.038 | 0.044 | 0.031 | 0.105 | 0.044 | -0.04 | 0.044 | 0.003 | -0.227 | -0.022 | -0.022 | 0.031 | -0.018 | 0.069 | 0.07 | -0.054 | -0.002 | 0.034 | -0.02 | -0.031
14 | RALA (UniProt P11233) | -0.017 | -0.022 | 0.012 | -0.3 (active) | 0 | 0.158 | -0.009 | 0.014 | 0.029 | 0.217 (active) | -0.04 | -0.001 | 0.017 | -0.04 | -0.018 | 0.004 | -0.041 | 0.033 | 0.038 | -0.003
15 | SAP30 (UniProt O75446) | -0.064 | -0.036 | 0.044 | 0.042 | 0.004 | -0.036 | -0.056 | 0.013 | -0.073 | 0.012 | 0.104 | -0.464 (active) | -0.063 | -0.124 | 0.012 | -0.111 | -0.026 | 0.037 | -0.035 | –
16 | SDHA (UniProt P31040) | 0.004 | -0.011 | -0.008 | -0.004 | 0.013 | 0.03 | 0.006 | 0.024 | 0.026 | -0.017 | 0.035 | 0.009 | 0.016 | 0.004 | -0.033 | -0.022 | -0.034 | -0.037 | -0.013 | 0.007
